Screening results (PubChem)
GSIS activator – GLuc luminescence reporter in INS-1E cells, primary screen for activators of glucose-dependent secretion of insulin. AID 743287, 2014. INS-1E GLuc reporter insulin secretion, 2-3 h. activation, % at 16.6 µM. 0.61% of 370,000 active;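 active = lowest replicate activation of at least 40%, so every replicate reaches that level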;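 also: 0% = median of neutral control wells and 100% = median of IBMX positive control wells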
dFosB activator – activators of delta FosB homodimer, primary screen, biochemical, fluorescence polarization, TAMRA-CDK5 oligo, single point; 0.99% of 340,000 active; activation, % at 25 µM; purified delta FosB; percent of positive-control signal above neutral wells; AID 493131, 2011;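 active = mean activation above about 17%, with every replicate also reaching it, limit read from the data, passing the limit was not always enough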
Target sequence (P13346 whole entry, looked up): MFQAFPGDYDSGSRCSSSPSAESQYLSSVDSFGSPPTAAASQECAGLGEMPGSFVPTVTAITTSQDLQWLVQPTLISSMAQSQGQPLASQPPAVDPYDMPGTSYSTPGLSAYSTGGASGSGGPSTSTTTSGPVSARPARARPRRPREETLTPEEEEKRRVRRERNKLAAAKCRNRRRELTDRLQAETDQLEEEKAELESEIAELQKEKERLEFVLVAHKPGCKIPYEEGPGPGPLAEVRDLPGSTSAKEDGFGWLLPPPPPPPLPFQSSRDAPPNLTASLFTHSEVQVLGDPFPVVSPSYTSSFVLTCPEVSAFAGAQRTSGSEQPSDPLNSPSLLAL
Neddyl block – inhibitors of cullin neddylation, primary screen, biochemical, TR-FRET, uHTS, NAE and Ubc12; NEDD8-conjugating enzyme Ubc12 (Homo sapiens) + NEDD8-activating enzyme E1 regulatory …; inhibition, % at 25 µM; 0.58% of 360,000 active; AID 651699, 2012; in the data active = inhibition above about 36%
Vif imaging – HIV Vif self-association inhibitors, primary screen, imaging, HEK293T, single point; HEK293T cells, Vif self-association by quenched fluorescence, 24 h; inhibition, % at 7.49 µM; 0.35% of 340,000 active; AID 602346, 2012; in the data active = inhibition above about 50%, passing the limit was not always enough
A1 inh – caspase 3/7 activation in MEF A1-2A-BIM cells, primary screen, A1 inhibitor project, cell-based, luminescence, HTS; 0.066% of 330,000 active; AID 2462, 2010; caspase activation, % (test concentration not listed); Caspase-Glo 3/7 luminescence, 3 h; percent of clofoctol response, vehicle zero;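 active = over half of replicate activation scores above 10%, or exactly half above 10 with the replicate mean above 10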
Neddyl conf – blockade of NEDD8 conjugation to cullin – biochemical, TR-FRET, single concentration, confirmation | shares compounds with Neddyl block | TR-FRET cullin neddylation biochemical assay | calls only at 25 µM | 13% of 1,800 active | AID 652217, 2013; in the data active = inhibition above about 40%;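 also: neddylation substrate is the cullin 1 ring ligase complex with SKP2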
* hit, by the source's call; i = inactive; · = no result shown; + = active, no number. This is a sample that favours compounds with a hit; in the whole collection about 1.9% have one here.

SMILES	GSIS activator	dFosB activator	Neddyl block	Vif imaging	A1 inh	Neddyl conf
Cc1cc(-c2ccccc2)nc2oc(C(=O)NN)c(N)c12	4.4	-4.8	43.4*	0.3	0.5	+
NC(=O)CSc1nc2ccccc2c(=O)n1-c1ccccc1	-1.3	0.5	1.9	-4.8	0.1	·
CC(=O)c1ccc(-c2cccc(-c3nc4ccccn4c3NC3CCCCC3)c2)cc1	-21.0	-5.1	25.6*	-11.1	-0.5	i
N#CCn1c2ccccc2c2nc3ccccc3nc21	-8.0	-22.7	45.0*	-0.2	-0.6	i
Cc1noc(C)c1NC(=O)N(C)C[C@H]1OCCCC[C@@H](C)Oc2ccc(NC(=O)c3ccncc3)cc2C(=O)N([C@H](C)CO)C[C@@H]1C	7.7	·	·	·	·	·
CO[C@H]1CN(C)C(=O)c2cc(NC(=O)C3CC3)ccc2OC[C@H](C)N(C(=O)c2ccccc2F)C[C@H]1C	17.5	·	·	·	·	·
CCOC(=O)c1ccc(-c2ccc(C=O)o2)cc1	·	-7.8	11.9	-13.4	0.8	·
COc1ccc(NC(=O)N(C)C[C@@H]2OCCCC[C@H](C)Oc3ccc(NS(=O)(=O)c4ccc(C)cc4)cc3C(=O)N([C@H](C)CO)C[C@@H]2C)cc1	-39.0	·	·	·	·	·
COc1ccccc1NC(=O)N1CC(=O)N2[C@H](CO)[C@@H](c3ccc(C#CCC(C)C)cc3)[C@@H]2C1	-2.0	·	·	·	·	·
O=C1C2CC3N1CCC31c3ccccc3-n3c1c2ccc3=O (stereo not drawn)	5.4	-7.5	44.7*	-4.5	·	+
Cc1noc(C)c1S(=O)(=O)Nc1ccc2c(c1)CC(=O)N([C@@H](C)CO)C[C@@H](C)[C@H](CN(C)S(=O)(=O)c1ccc(Cl)cc1)O2	-9.8	·	·	·	·	·
COCCn1nnnc1C(c1cc2cc(OC)c(OC)cc2[nH]c1=O)N1CCN(c2ccc(O)cc2)CC1 (stereo not drawn)	5.7	-6.5	42.2*	14.0	-0.2	i
CN(C)C(=O)[C@H]1[C@H](CO)[C@H]2Cn3c(cccc3=O)[C@@H]1N2CC1CCCCC1	8.9	·	·	·	·	·
O=C(Oc1ccc(/C=N/NC(=O)c2ccccc2F)cc1)c1ccccc1	-3.0	16.7*	6.7	12.2	0.5	·
Cc1noc(C)c1NC(=O)Nc1cccc2c1O[C@@H](CN(C)S(=O)(=O)c1ccc(F)cc1)[C@@H](C)CN([C@@H](C)CO)C2=O	7.9	·	·	·	·	·
Cc1ccccc1NC(=O)/C=C/c1cccs1	-1.6	-3.2	-12.6	4.3	-8.4	·
COc1ccc(C2NC3=C(CCC3)C3(C#N)C(OC)(OC)N=C(N)C23C#N)cc1 (stereo not drawn)	·	-3.2	39.3*	6.7	0.7	i
O=C(NCC1CCCO1)c1ccc2c3n(nc2c1)-c1ccccc1CO3 (stereo not drawn)	1.4	4.0	42.1*	·	-9.0	i
CN(C)C(=O)c1ccc(NC(=O)c2cc(-c3ccco3)nc3ccccc23)cc1	-4.1	-29.0	53.5*	-11.1	-0.8	·
Cc1noc(C)c1NC(=O)N(C)C[C@H]1OCCCC[C@@H](C)Oc2ccc(NS(=O)(=O)c3ccccc3)cc2C(=O)N([C@H](C)CO)C[C@H]1C	-6.9	·	·	·	·	·
COc1ccc(CC2NCCC3=CC(=O)CCC32)cc1O (stereo not drawn)	·	6.3	-5.3	145.5*	-0.2	·
CCN(CC)c1ccc2c(O)cc(=O)oc2c1	-6.6	-5.5	41.4*	-0.8	0.1	i
COC(=O)CCC(=O)OC1(C)C(=O)C=C2C=C(C3CC3)N(c3cccc(C#N)c3)C=C2C1=O (stereo not drawn)	·	-12.2	44.3*	-2.6	1.1	i
O=C(NCc1ccccc1Cl)c1cnn2cccnc12	·	-6.4	39.4*	15.9	0.3	i
COc1ccc(CCNC(=O)COC(=O)CCC(=O)c2cccs2)cc1OC	38.0	-2.7	-4.7	-7.5	-0.7	·
SMILES	GSIS activator	dFosB activator	Neddyl block	Vif imaging	A1 inh	Neddyl conf
Cc1noc(C)c1S(=O)(=O)Nc1ccc2c(c1)CC(=O)N([C@H](C)CO)C[C@H](C)[C@H](CN(C)Cc1ccc3c(c1)OCO3)O2	-5.3	·	·	·	·	·
O=c1c2ccccc2nc2ccc(NCc3ccco3)nn12	·	-5.6	41.1*	3.4	-0.9	i
Cc1ccc(S(=O)(=O)c2n[nH]n3c2nc(=O)c2ccccc23)cc1	·	-1.2	40.0*	-6.3	0.7	i
Cc1nn(Cc2ccccc2Cl)c2sc(C(=O)Nc3nccs3)cc12	-4.7	7.1	2.2	3.2	-0.8	·
CCC(=O)N1C[C@@H](C)[C@@H](OC)CN(C)C(=O)c2ccc(NC(=O)c3cc(C)on3)cc2OC[C@@H]1C	-8.1	·	·	·	·	·
COCCn1c(=N)c(S(=O)(=O)c2ccc(F)cc2)cc2c(=O)n3ccccc3nc21	65.8	-3.1	55.3*	5.3	-0.5	i
COCCn1c(=N)c(S(=O)(=O)c2ccc(Br)cc2)cc2c(=O)n3ccccc3nc21	0.7	4.0	53.2*	-2.3	-0.7	i
CCC(NC(=O)c1ccccc1O)c1ccccc1 (stereo not drawn)	·	3.3	49.2*	-1.1	0.1	i
CC(C)(C)NC(=O)c1cc(-c2ccc3c(c2)OCO3)nc2ccccc12	70.6	-5.3	45.9*	1.3	-0.9	i
O=c1[nH]c2cc3c(cc2cc1CN(CCO)S(=O)(=O)c1ccccc1)OCCO3	8.3	-9.1	36.9*	1.8	-0.9	·
C[C@@H]1CN([C@H](C)CO)S(=O)(=O)c2ccc(C#C[C@@H](C)O)cc2O[C@H]1CN(C)C(=O)Cc1ccccn1	8.8	·	·	·	·	·
O=C(NCc1ccccc1)N(Cc1cc2cc3c(cc2[nH]c1=O)OCCO3)CC1CCCO1 (stereo not drawn)	·	-7.9	36.6*	11.2	·	i
O=C1COc2ccc(C(=O)COC(=O)c3ccccc3F)cc2N1	4.5	2.7	-52.4	-7.0	-6.4	·
C[C@H](CO)N1C[C@H](C)[C@H](CN(C)Cc2cncnc2)Oc2cc(C#CC3CC3)ccc2S1(=O)=O	0.9	·	·	·	·	·
COC(=O)c1ccc(-c2ccc(/C=N/NC(=O)CC3(C)OCCCO3)o2)cc1	1.5	-6.6	41.0*	-1.8	0.3	i
Cc1cccc(C(=O)Oc2ccc(/C=N/NC(=O)c3cc(O)cc(O)c3)cc2)c1	8.5	-11.9	1.1	10.2	1.3	·
O=C(Nc1ccc2c(c1)[C@@H]1C[C@@H](CC(=O)N3CCCCC3)O[C@H](CO)[C@@H]1O2)c1cccnc1	-5.3	·	·	·	·	·
CC(=O)Nc1cccc(-c2cc(NC=O)c3ncc(-c4ccc(C(C)=O)cc4)n3c2)c1	7.9	·	41.6*	-2.0	·	i
CS(=O)(=O)N1CC2(C1)[C@@H](c1ccccc1)[C@@H](CO)N2CC1CCCC1	-6.9	·	·	·	·	·
c1ccc2[nH]c(CSc3nnc(-c4ccncc4)o3)nc2c1	·	2.5	3.0	14.5	-0.2	·
Cc1noc(C)c1S(=O)(=O)N(C)C[C@H]1OCCCC[C@@H](C)Oc2ccc(NC(=O)Nc3ccc4c(c3)OCO4)cc2C(=O)N([C@H](C)CO)C[C@@H]1C	6.2	·	·	·	·	·
COc1ccc(NC(=O)N[C@@H]2C=C[C@H](CC(=O)NCc3ccccn3)O[C@@H]2CO)cc1	-8.4	·	·	·	·	·
O=C(C[C@@H]1C[C@H]2c3cc(NC(=O)C4CCOCC4)ccc3O[C@H]2[C@H](CO)O1)NCC1CC1	2.7	·	·	·	·	·
